Shown are actives, neighbours in structure and some others; about 1.2% of the full set was active somewhere.
KinaseGlo FLuc: Kinase-Glo luciferase inhibition (counter-screen); Q27757; Kinase-Glo luciferase, ATP luminescence, 8 min; Potency, µM (series often up to 38.3 µM), for inactives: at the top dose activity change, negative = inhibition, hits mostly inhibitors; actives 0.28% (n = 200,000); AID 1379; active = well fitted inhibition curve with a large enough effect; inconclusive = small, poorly fitted or top-dose-only effect; note: potency is the fitted concentration of half-maximal effect; nearly all actives have a fitted effect of over 60% in size
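Kinase-Glo luciferase light output from ATP and luciferin was measured with 10 uM ATP, within the enzyme's linear range. Buffer: 50 mM imidazole pH 7.2, 50 mM KCl, 7 mM MgCl2, 0.01% Tween 20, 0.05% BSA; luminescence read after 8 min at ambient temperature.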
KCNH2 3.1 inh: KCNH2 3.1 (human) potassium channel inhibition | U2OS KCNH2 3.1, thallium flux FluxOr; stronger effect = lower value | activity change, % (tested at about 1.8 µM) | actives 0.95% (n = 340,000);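 active = maximum activity change below -70%; inconclusive = maximum activity change from -70% to -50%; inactive = maximum activity change above -50%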;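 note: thallium influx rate constant from kinetic fluorescence after stimulation buffer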
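U2OS cells transduced with KCNH2 3.1 mutant virus (1.77 x 10^8 /mL, 4 h), plated overnight at 37 C, loaded 45 min with FluxOr dye plus Red40 quencher. Thallium flux rate constant from kinetic reads after stimulation buffer, normalised to controls.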
KCNH2 WT inh: KCNH2 (human, wildtype) channel inhibition. Q12809. U2OS, BacMam KCNH2, thallium flux FluxOr; stronger effect = lower value. activity change, % at 1.84 µM. actives 0.37% (n = 340,000). AID 720551;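 active = maximum activity change below -70%; inconclusive = maximum activity change between -70% and -50%; inactive = maximum activity change above -50%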
Target sequence (Q12809 whole entry, looked up): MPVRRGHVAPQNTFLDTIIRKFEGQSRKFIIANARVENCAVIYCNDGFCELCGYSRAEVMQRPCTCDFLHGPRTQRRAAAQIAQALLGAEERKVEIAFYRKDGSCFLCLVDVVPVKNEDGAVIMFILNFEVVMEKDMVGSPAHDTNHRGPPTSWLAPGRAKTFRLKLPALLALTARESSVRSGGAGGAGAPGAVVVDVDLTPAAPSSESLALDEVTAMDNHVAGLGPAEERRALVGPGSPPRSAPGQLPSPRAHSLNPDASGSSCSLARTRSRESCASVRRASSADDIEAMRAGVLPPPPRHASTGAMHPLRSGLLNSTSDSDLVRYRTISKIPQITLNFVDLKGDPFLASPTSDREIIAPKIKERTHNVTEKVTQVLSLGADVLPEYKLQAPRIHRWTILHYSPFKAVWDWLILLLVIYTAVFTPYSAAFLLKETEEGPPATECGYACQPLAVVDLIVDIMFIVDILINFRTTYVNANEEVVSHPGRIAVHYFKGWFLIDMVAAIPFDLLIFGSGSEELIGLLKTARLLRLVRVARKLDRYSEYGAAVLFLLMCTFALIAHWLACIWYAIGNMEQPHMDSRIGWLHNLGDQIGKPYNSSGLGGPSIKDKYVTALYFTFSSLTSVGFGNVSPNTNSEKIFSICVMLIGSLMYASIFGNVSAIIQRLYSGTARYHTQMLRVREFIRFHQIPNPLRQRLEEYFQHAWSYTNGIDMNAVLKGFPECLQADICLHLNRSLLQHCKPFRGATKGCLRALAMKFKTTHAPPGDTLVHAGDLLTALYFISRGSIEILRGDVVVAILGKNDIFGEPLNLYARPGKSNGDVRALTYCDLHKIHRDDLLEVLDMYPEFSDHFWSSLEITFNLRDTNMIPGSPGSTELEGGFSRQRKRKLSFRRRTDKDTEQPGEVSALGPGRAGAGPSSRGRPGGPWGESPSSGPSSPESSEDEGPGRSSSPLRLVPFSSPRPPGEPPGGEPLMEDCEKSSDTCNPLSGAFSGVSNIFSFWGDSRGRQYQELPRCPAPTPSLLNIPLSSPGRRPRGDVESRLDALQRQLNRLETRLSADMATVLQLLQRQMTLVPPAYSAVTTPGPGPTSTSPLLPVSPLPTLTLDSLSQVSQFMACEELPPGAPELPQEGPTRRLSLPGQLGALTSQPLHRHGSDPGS
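U2OS cells were transduced with wild-type KCNH2 virus (2.03 x 10^8 / mL) for 4 h at room temperature, then cultured overnight at 37 C. Thallium flux was read with FluxOr dye. Rate constants were normalized to DMSO controls.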
An asterisk follows results filed as active; ? = inconclusive; · = not tested or not shown; ! = a repeat was not active; [ ] = another dose, or the depositor's remark. % is set by controls: 0 for no effect and ±100 for the full control effect.

SMILES | KinaseGlo FLuc | KCNH2 3.1 inh | KCNH2 WT inh
CC(OC(=O)c1nc(-c2ccccc2)n(-c2ccccc2)n1)C(=O)Nc1cc(Cl)cc(Cl)c1 (configuration not stated) | 1% | -44 | -142*
Cc1ccc(CNC(=O)CCC(=O)Nc2nnc(C)s2)cc1 | · | -3 | 18
Nc1ccccc1C(=O)/C=C/c1ccc2c(c1)OCO2 | 10µM*! | -30 | 3
COc1ccc(C(OC(=O)c2ccco2)C(=O)NC2CCCC2)cc1 (configuration not stated) | · | 1 | -1
O=C(O)CCC(=O)N1CCc2cc(S(=O)(=O)NCc3ccc(Cl)cc3)ccc21 | · | -3 | -4
CCc1cc2c3c(c(=O)oc2cc1OC(C)C(=O)O)CCCC3 (configuration not stated) | · | -31 | 5
O=C(CCC1CCN(C(=O)c2cc(C(F)(F)F)ccc2Cl)CC1)NC1CC1 | · | -115* | 5
Cc1ccc([N+](=O)[O-])cc1NC(=O)CCCOc1ccccc1 | 1% | -110* | 3
Cc1c(C(=O)O)c(O)cc2c1C(=O)c1c(O)c([C@H]3O[C@H](CO)[C@@H](O)[C@H](O)[C@H]3O)c(O)c(O)c1C2=O | 13µM*! | · | ·
CCOC(=O)Cc1csc(NC(=S)NC(=O)c2ccccc2)n1 | -1% | 1 | 3
COCC(=O)N(C)[C@H]1C[C@H]2c3[nH]c4ccccc4c3CCN2C(=O)[C@H]1[C@H](C)O | · | -1 | -4
Cc1onc(-c2c(Cl)cccc2Cl)c1C(=O)Nc1ccc(Cl)cn1 | · | 20 | 3
CC(C)Oc1cccc(C(=O)C2CCCN(Cc3cccn3-c3ccccn3)C2)c1 (configuration not stated) | 1% | -81* | ?
COc1cc(C2CC(c3cccs3)=NN2C(=O)CCl)ccc1OC(F)F (configuration not stated) | · | 17 | 5
Cc1cn([C@H]2C[C@H](O)[C@@H](CNCc3cnc(N4CCOCC4)nc3)O2)c(=O)[nH]c1=O | · | -1 | -2
CN(C)c1ccc(-c2cc3ccccc3c(=O)o2)cc1 | · | -5 | 5
COC(=O)[C@@]1(C)[C@H]2C(=O)N(Cc3ccccc3)C(=O)[C@H]2[C@H]2CN=C(SC)N21 | · | -1 | -3
N#Cc1cc([N+](=O)[O-])ccc1Oc1cccc(/C=N/NC(=O)c2cccc(Cl)c2)c1 | -4% | ? | -77*
CCOc1ccc(-c2ccc(SC)nn2)cc1 | 3.2µM* | -7 | 10
N#Cc1ccccc1S(=O)(=O)N1CCN(C(=O)Cc2coc3cc(O)ccc23)CC1 | · | -15 | -6
O=C(NNC(=O)c1ccccc1O)c1ccc(S(=O)(=O)Nc2ccccc2)cc1 | · | 5 | -88*
Cc1ccc(CNC(=O)Cc2ccc(-n3cccc3)cc2)cc1 | 0% | -1 | -3
CCc1ccc2nc(NC(=O)Cn3cnc4ccccc4c3=O)sc2c1 | -2% | -4 | 1
CCc1cc2c(=O)n(Cc3ccco3)c(SCC(=O)N3CCCc4ccccc43)nc2s1 | -2% | -77* | -8
O=[N+]([O-])c1ccccc1CN1CCN(S(=O)(=O)Cc2ccccc2)CC1 | · | 7 | 1
SMILES | KinaseGlo FLuc | KCNH2 3.1 inh | KCNH2 WT inh
O=C(Nc1cccc(-c2csc(Nc3ccc(Cl)cc3)n2)c1)c1cccc(C(F)(F)F)c1 | · | -78* | 0
COc1ccc(S(=O)(=O)NCc2csc(C)n2)cc1OC | · | 2 | 7
Cn1c(N/N=C/c2cc3ccccc3nc2Cl)nc2ccccc21 | 6.3µM* | -5 | 1
Cc1c(NC(=O)c2cccc(F)c2)c(=O)n(-c2ccccc2)n1C | -2% | -109* | -3
CCCSc1cc(N2CCN(C)CC2)nc(-c2ccc(OC)cc2)n1 | 6% | -71* | -26
O=C(Nc1ccc(N2CCN(C(=O)c3ccc(Cl)cc3)CC2)cc1)c1cc2ccccc2o1 | -1% | -111* | -117*
CCCCNC(=S)Nc1cccc(S(=O)(=O)NC2=NCCC2)c1 | · | 4 | 5
O=C(C[C@H]1C[C@H](C(=O)N2CCCCC2)[C@@]2(CCc3ccccc3)c3[nH]c4ccc(Cl)cc4c3CCN2C1=O)NCCc1ccccn1 | · | -7 | 3
CCN1CCC(n2nccc2NC(=O)c2ccccc2Cl)CC1 | · | -1 | 21
COc1cc(Cl)ccc1NC(=S)N(CCN1CCOCC1)C1CCN(C(C)=O)CC1 | 1% | -4 | 3
CC(C)Oc1ccc(OCCCN2CCCCCC2)cc1 | -9% | -37 | 12
COc1ccccc1NC(=O)c1ccccc1N(Cc1ccccc1)S(C)(=O)=O | · | 14 | -215*
Cc1cc(C)nc(N2CCC(C(=O)NC3CC3)CC2)n1 | · | -2 | 6
CCCC(=O)OC1(C(=O)CO)CCC2C3CCC4=CC(=O)CCC4(C)C3C(O)CC21C (configuration not stated) | 3%[39.9 µM] | · | ·
CC(C)C(=O)N(Cc1ccc(F)cc1)Cc1nc2ccccc2c(=O)[nH]1 | -6% | 6 | 0

Screens as filed in PubChem BioAssay.
